According to PubChem BioAssay AID2685 (National Center for Advancing Translational Sciences (NCATS), 2010):
Among all 320,000 compounds or so, about 2,100 (0.66%) were called active. Roughly 53% stayed inconclusive and do not appear here. Calls come from the whole dose curve; as a rule, active = well fitted inhibition curve with a large enough effect in the signal ratio, with a control signal flat (not every such curve was filed as active); inconclusive = small, poorly fitted or top-dose-only effect, or effect the other way, or a change in a side signal; inactive = flat fitted curve, though single readings scatter; the % refers to the signal ratio. Shown is part of a subset that was picked to be rich in actives.

Assay: qHTS Assay for Lipid Storage Modulators in Drosophila S3 Cells;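 for cell number change: cells counted by Cell Tracker Red CMTPX staining in the red channel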; for lipid storage change, negative = inhibition: % is set by controls: 0 for no effect and ±100 for the full control effect
Details: BODIPY lipid droplet fluorescence, 18-24 h, cells fed with added oleic acid; cell number change: measured here: cell count max response; series mostly up to 46.1 µM; lipid storage change, negative = inhibition: at the top concentration
Procedure, shortened: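 Drosophila S3 cells loaded with oleic acid (400 uM, as added) and compounds at several concentrations; lipid droplets imaged by 488-nm laser-scanning cytometry, 500–530 nm intensity and object ratio to cell channel. Percent activity normalized to 20 uM Triacsin C.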
Potency is the fitted concentration of half-maximal effect.

Row | SMILES | lipid storage change, negative = inhibition | cell number change [%] | Potency | outcome
1 | Cc1nc(NCC2CCCO2)c2nnn(Cc3c(F)cccc3Cl)c2n1 (stereo not given) | 5.75% (inactive) | -5.53 | – | –
2 | COc1ccc(C2=CC(=O)C[C@H](c3ccc(F)cc3)C2)cc1OC | -2.63% (inactive) | -2.7 | – | –
3 | COc1ccc(S(=O)(=O)Oc2ccccc2C(=S)N2CCOCC2)cc1 | – | -29.9 | 1.46 µM (active) | –
4 | CCOCCCNC(=O)CCC(=O)NNc1nc2ccccc2c2nc(-c3ccccc3)nn12 | 2.08% (inactive) | -6.89 | – | –
5 | CCNC(=S)NS(=O)(=O)c1ccc(CC)cc1 | – | -7.16 | – | inactive
6 | COc1ccc(C2CC(c3ccccc3)=NN2C(=O)COC(=O)CNC(=O)c2ccccc2)cc1 (stereo not given) | – | 17 | 14.6 µM (active) | –
7 | O=C(N/N=C/c1cccc2ccccc12)c1ccncc1 | 1.15% (inactive) | 0.153 | – | –
8 | COc1ccccc1NC(=O)C1=C(C)Nc2nnnn2C1c1cc(Br)ccc1OC (stereo not given) | -8.87% (inactive) | 1.78 | – | –
9 | CNC(=S)Nc1cc(C(=O)N2CCCC2)ccc1N1CCCC1 | 5.95% (inactive) | -7.02 | – | –
10 | Cn1cncc1C#Cc1ccc2cc(C3(O)CCCCC3)oc(=O)c2c1 | 11.5% (inactive) | -13.7 | – | –
11 | CCCC(=O)Nc1ccc(Cl)c(NC(=O)c2ccc([N+](=O)[O-])cc2Cl)c1 | 11.3% (inactive) | 3.62 | – | –
12 | CC(=O)c1cccc(NC(=O)c2cc(C)no2)c1 | 1.89% (inactive) | 5.99 | – | –
13 | NS(=O)(=O)c1ccc(NC(=O)Nc2ccc(Cl)cc2)cc1 | -5.77% (inactive) | -17.6 | – | –
14 | Cc1ccc(CNC(=O)COC(=O)c2ccc(S(=O)(=O)NCc3ccco3)cc2)cc1 | 14.5% (inactive) | -0.995 | – | –
15 | C=CCOc1ccccc1CN(C(=O)CCl)c1ccc2c(c1)OCO2 | – | 10.9 | 9.2 µM (active) | –
16 | NC(=O)c1c(NC(=O)c2ccc(F)cc2Cl)sc2c1CCC2 | -6.16% (inactive) | 3.89 | – | –
17 | COc1ccc(C(=O)N2CCC(=O)N(C(CO)Cc3ccccc3)CC2)cc1 (stereo not given) | 1.55% (inactive) | -2.26 | – | –
18 | COc1ccccc1OCCNc1cc(N2CCCCC2)ccc1[N+](=O)[O-] | 7.35% (inactive) | 20.1 | – | –
19 | CC[n+]1c(/C=C/N(C)c2ccccc2)oc2ccc(F)cc21 | – | 6.99 | 25.9 µM (active) | –
20 | COc1ccc(C(=O)Nc2ccc3[nH]c(-c4cccc(OC)c4)cc(=O)c3c2)cc1 | -2.62% (inactive) | 4.73 | – | –
21 | COC(CNC(=O)c1cc(S(=O)(=O)N2CCc3ccccc32)ccc1F)OC | 11.3% (inactive) | – | – | –
22 | COCc1nnc(NS(=O)(=O)c2ccc(C)cc2)s1 | 5.32% (inactive) | -2.98 | – | –
23 | O=C(C#Cc1ccccc1)Nc1ccc(F)cc1 | -7.35% (inactive) | -2.07 | – | –
24 | Cc1cc(=O)n2nc(N3CCC(C(=O)N4CCN(c5ccccc5)CC4)CC3)sc2n1 | -24.2% (inactive) | – | – | –
25 | Cc1noc(C)c1C(=O)OCC(=O)Nc1cccc(S(=O)(=O)N(C)C)c1 | – | -1.55 | – | inactive
26 | CC1(C)CC(=O)C2=C(C1)N=C1SCCC(=O)N1C2c1ccccc1 (stereo not given) | 18.4% (inactive) | 9.02 | – | –
